Assay results as given in PubChem BioAssay (Tox21).
Records with an inconclusive call do not appear. The source made the active and inactive calls. Calls follow the shape of the dose curve; as a rule, active = well fitted curve in the direction sought with a large enough effect in the repeat runs; inconclusive = weak or mixed curves; inactive = no such curve, though single readings can be large; an effect the other way counts as inactive or inconclusive. Non-standard residues stand in square brackets, D forms with d. Residues, ends and D or L forms follow the SMILES beside them. *: point of attachment. Sta = CC(C)C[C@H](N)[C@@H](O)CC(=O)O; Isovaleryl = CC(C)CC(=O)*

Tests used:
[1] = qHTS RealTime-Glo MT Cell Viability Assay in HEK293 cells - 32 hour (AID 1224868); also: top concentration of the series differs between compounds; nearly all actives have a fitted effect of over 50% in size
Outline: (§1)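 HEK293 cells seeded with NanoLuc/prosubstrate reagent, rested 5 h at 37 C, then dosed and kept at 37 C up to 40 h. Nonlytic real-time luminescence from viable cells read at 0, 8, 16, 24, 32 and 40 h.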

[2] = A CellTox Green Cytotoxicity Assay to monitor cytotoxicity in HEK293 cells - 0 hour (AID 1224869); also: nearly all actives have a fitted effect of over 50% in size
Outline: (§2)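 Fluorescence intensity, read at 0, 8, 16, 24, 32 and 40 h of compound treatment, reflected dye binding to DNA of dead HEK293 cells; compounds (23 nL, DMSO) were added 5 h after plating cells with reagent.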

[3] = A CellTox Green Cytotoxicity Assay to monitor cytotoxicity in HEK293 cells - 40 hour (AID 1224871); also: nearly all actives have a fitted effect of over 45% in size
Outline: as §2

[4] = qHTS RealTime-Glo MT Cell Viability Assay in HEK293 cells - 16 hour (AID 1224872); also: top concentration of the series differs between compounds; nearly all actives have a fitted effect of over 50% in size
Outline: as §1

[5] = qHTS RealTime-Glo MT Cell Viability Assay in HepG2 cells - 8 hour (AID 1224873); also: nearly all actives have a fitted effect of over 55% in size
Outline: (§3)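 HepG2 cells mixed with RealTime-Glo MT reagents (NanoLuc plus cell-permeant prosubstrate) were seeded at 600 cells/well, incubated 5 h at 37 C/5% CO2, then pinned with compounds in DMSO; nonlytic luminescence tracked viability during 40 h treatment.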

[6] = qHTS RealTime-Glo MT Cell Viability Assay in HEK293 cells - 40 hour (AID 1224874); details: RealTime-Glo luminescence, stronger effect = lower value; also: nearly all actives have a fitted effect of over 50% in size
Outline: (§4)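 Viable HEK293 cells reduce a cell-permeant prosubstrate; the product diffuses out and is consumed by NanoLuc in the medium to give light. Compounds went in after a 5 h incubation and plates were read over the treatment course.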

[7] = A CellTox Green Cytotoxicity Assay to monitor cytotoxicity in HEK293 cells - 24 hour (AID 1224875); also: series mostly up to about 77 µM; nearly all actives have a fitted effect of over 45% in size
Outline: as §2

[8] = A CellTox Green Cytotoxicity Assay to monitor cytotoxicity in HepG2 cells - 16 hour (AID 1224876); also: nearly all actives have a fitted effect of over 45% in size
Outline: (§5)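 Using 1536-well format, dye-containing HepG2 suspension was seeded, allowed 5 h at 37 C/5% CO2, dosed by pintool with compounds, positive and negative controls, and imaged for fluorescence across 40 h.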

[9] = qHTS RealTime-Glo MT Cell Viability Assay in HepG2 cells - 32 hour (AID 1224877); also: nearly all actives have a fitted effect of over 55% in size
Outline: (§6)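 HepG2 cells (600/well) were dispensed with RealTime-Glo reagents, incubated 5 h at 37 °C, then treated with compounds in DMSO for up to 40 h. Nonlytic NanoLuc luminescence reflecting viable cells was read at each stated time point.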

[10] = A CellTox Green Cytotoxicity Assay to monitor cytotoxicity in HepG2 cells - 24 hour (AID 1224878); also: nearly all actives have a fitted effect of over 45% in size
Outline: as §5

[11] = A CellTox Green Cytotoxicity Assay to monitor cytotoxicity in HepG2 cells - 40 hour (AID 1224879); also: nearly all actives have a fitted effect of over 40% in size; also: potency is read from the fitted curve at half-maximal effect
Outline: as §5

[12] = qHTS RealTime-Glo MT Cell Viability Assay in HEK293 cells - 0 hour (AID 1224880)
Outline: as §4

[13] = A CellTox Green Cytotoxicity Assay to monitor cytotoxicity in HEK293 cells - 32 hour (AID 1224881); also: nearly all actives have a fitted effect of over 40% in size
Outline: as §2

[14] = A CellTox Green Cytotoxicity Assay to monitor cytotoxicity in HepG2 cells - 32 hour (AID 1224883); also: nearly all actives have a fitted effect of over 50% in size
Outline: as §5

[15] = A CellTox Green Cytotoxicity Assay to monitor cytotoxicity in HEK293 cells - 8 hour (AID 1224884); also: nearly all actives have a fitted effect of over 35% in size
Outline: as §2

[16] = qHTS RealTime-Glo MT Cell Viability Assay in HepG2 cells - 16 hour (AID 1224885); also: nearly all actives have a fitted effect of over 50% in size
Outline: as §6

[17] = qHTS RealTime-Glo MT Cell Viability Assay in HEK293 cells - 8 hour (AID 1224887)
Outline: as §4

[18] = qHTS RealTime-Glo MT Cell Viability Assay in HepG2 cells - 40 hour (AID 1224870); also: nearly all actives have a fitted effect of over 50% in size
Outline: as §3

[19] = A CellTox Green Cytotoxicity Assay to monitor cytotoxicity in HepG2 cells - 0 hour (AID 1224882); also: nearly all actives have a fitted effect of over 35% in size
Outline: as §5

[20] = qHTS RealTime-Glo MT Cell Viability Assay in HEK293 cells - 24 hour (AID 1224886)
Outline: as §1
% is scaled to controls: 0 for no effect and ±100 for the full control effect.

CCN1CCN(C(=O)N[C@@H](C(=O)N[C@@H]2C(=O)N3[C@@H]2SC(C)(C)[C@H]3C(=O)O)c2ccccc2)C(=O)C1=O
inactive: outcome [1] | outcome [2] | Potency [3] | outcome [4] | outcome [5] | max response [6] 1.08% | Potency [7] | Potency [8] | outcome [9] | Potency [10] | Potency [11] | Potency [12] | Potency [13] | Potency [14] | Potency [15] | outcome [16] | outcome [17]

Cc1cc2c(cc1CC(=O)c1sccc1S(=O)(=O)Nc1onc(C)c1Cl)OCO2
inactive: outcome [1] | outcome [2] | outcome [18] | outcome [4] | outcome [5] | max response [6] 6.15% | Potency [7] | Potency [8] | outcome [9] | Potency [10] | Potency [11] | Potency [13] | Potency [19] | Potency [14] | Potency [15] | outcome [16] | outcome [17]

C=CCn1cc[n+](C)c1
inactive: outcome [1] | outcome [2] | outcome [18] | outcome [4] | max response [6] -3.76% | Potency [7] | outcome [9] | Potency [10] | Potency [11] | Potency [12] | Potency [13] | Potency [19] | Potency [15] | outcome [16] | outcome [20] | outcome [17]

O=C(O)/C=C(\CC(=O)O)C(=O)O
inactive: outcome [1] | outcome [2] | outcome [18] | outcome [4] | outcome [5] | max response [6] 4.26% | Potency [7] | Potency [8] | outcome [9] | Potency [10] | Potency [11] | Potency [12] | Potency [13] | Potency [19] | Potency [15] | outcome [16] | outcome [17]

CCCCCCCCOCCC#N
active: Potency [11] 15.5 µM
inactive: outcome [1] | outcome [2] | outcome [18] | outcome [4] | outcome [5] | max response [6] -1.56% | Potency [7] | Potency [8] | outcome [9] | Potency [12] | Potency [13] | Potency [19] | Potency [15] | outcome [16] | outcome [20] | outcome [17]

CCCCCCCC(=O)N(C)C
inactive: outcome [1] | outcome [2] | outcome [18] | outcome [5] | max response [6] 4.49% | Potency [7] | outcome [9] | Potency [12] | Potency [13] | Potency [19] | Potency [15] | outcome [16] | outcome [20] | outcome [17]

CN1CCN(C(=O)C2CCCCC2)CC1
inactive: outcome [1] | outcome [2] | outcome [18] | outcome [5] | max response [6] 0.482% | Potency [7] | Potency [8] | outcome [9] | Potency [10] | Potency [11] | Potency [12] | Potency [13] | Potency [19] | Potency [14] | Potency [15] | outcome [16] | outcome [20] | outcome [17]

CC(=O)Nc1ccc(OCCOCCOc2ccc(NC(C)=O)cc2)cc1
inactive: outcome [1] | outcome [2] | Potency [3] | outcome [4] | outcome [5] | max response [6] -1.67% | Potency [7] | Potency [8] | outcome [9] | Potency [10] | Potency [11] | Potency [12] | Potency [13] | Potency [19] | Potency [14] | Potency [15] | outcome [16] | outcome [20] | outcome [17]

COC(=O)C(c1ccccc1Cl)N1CCc2sccc2C1 (stereo not drawn)
inactive: outcome [1] | outcome [2] | outcome [18] | outcome [4] | outcome [5] | max response [6] -3.35% | Potency [7] | outcome [9] | Potency [10] | Potency [11] | Potency [12] | Potency [19] | Potency [15] | outcome [16] | outcome [20] | outcome [17]

CCCCCCCCCCCCCCCCN(C)C
inactive: activity change, negative = cytotoxic [1] 5.99% [at 6.97 µM] | cytotoxicity [2] 1.73% [at 6.97 µM] | cytotoxicity increase [3] 4.91% [at 6.97 µM] | activity change, negative = cytotoxicity [4] 5.86% [at 6.97 µM] | viability change, negative = cytotoxic [5] 3.36% [at 6.97 µM] | max response [6] 4.91% | activity change [7] 2.54% [at 6.97 µM, stronger effect = higher value] | cytotoxicity increase [8] 1.82% [at 6.97 µM] | activity change, negative = cytotoxic [9] -0.525% [at 6.97 µM] | cytotoxicity [10] 1.92% [at 6.97 µM] | cytotoxicity increase [11] 0.0455% [at 6.97 µM] | activity change, negative = cytotoxicity [12] 2.86% [at 6.97 µM] | cytotoxicity increase [13] 3.45% [at 6.97 µM] | cytotoxicity [19] 2.28% [at 6.97 µM] | cytotoxicity increase [14] 1.06% [at 6.97 µM] | cytotoxicity increase [15] -0.796% [at 6.97 µM] | activity change, negative = cytotoxic [16] 0.191% [at 6.97 µM] | activity change, negative = cytotoxicity [17] 5.23% [at 6.97 µM]

Cc1ccc(N)nc1
inactive: outcome [1] | outcome [2] | Potency [3] | outcome [4] | outcome [5] | max response [6] 0.353% | Potency [7] | Potency [8] | outcome [9] | Potency [10] | Potency [11] | Potency [12] | Potency [13] | Potency [19] | Potency [15] | outcome [16] | outcome [20] | outcome [17]

CC(C)CC(=O)N[C@H](C(=O)N[C@H](C(=O)N[C@@H](CC(C)C)[C@@H](O)CC(=O)N[C@@H](C)C(=O)N[C@@H](CC(C)C)[C@@H](O)CC(=O)O)C(C)C)C(C)C (Isovaleryl-VV[Sta]A[Sta]-OH)
inactive: outcome [1] | outcome [2] | Potency [3] | outcome [4] | outcome [5] | max response [6] 14.7% | Potency [7] | Potency [8] | outcome [9] | Potency [10] | Potency [11] | Potency [12] | Potency [13] | Potency [19] | Potency [15] | outcome [16] | outcome [20] | outcome [17]

CCOC(=O)c1ccc(N(C)C)cc1
inactive: outcome [1] | outcome [2] | Potency [3] | outcome [4] | outcome [5] | max response [6] -8.74% | Potency [7] | Potency [8] | outcome [9] | Potency [10] | Potency [11] | Potency [12] | Potency [13] | Potency [19] | Potency [14] | Potency [15] | outcome [16] | outcome [20] | outcome [17]

CCCCOCCCC
inactive: outcome [1] | outcome [2] | outcome [18] | outcome [4] | outcome [5] | Potency [8] | outcome [9] | Potency [10] | Potency [12] | Potency [14] | Potency [15] | outcome [16] | outcome [20] | outcome [17]
